The campaign covered roughly 2,300 compounds. About 900 (39%) were called active.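 The calls were made as follows: active = mean duplicate percent inhibition, scaled so buffer wells are 0 and the reference blocker 100, over three buffer SD above buffer mean; inactive = the rest.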 These entries were drawn from the full list.

As usually defined, the inhibition is the share of the control response that was lost under treatment.

For the assay, the target named is Anoctamin-1 (Mus musculus) (UniProt Q8BHY3). The experiment in a line: blockers of mouse ANO1 channel, retest – cell-based, re-confirmation, confirmation (AID 652189). The following applies: HEK293 TMEM16A/YFP-H148Q, iodide quench fluorescence, at 10 µM, ionomycin added to raise cell calcium; hits give high values.
Sequence of Anoctamin-1 (Mus musculus) (Q8BHY3 whole entry, looked up): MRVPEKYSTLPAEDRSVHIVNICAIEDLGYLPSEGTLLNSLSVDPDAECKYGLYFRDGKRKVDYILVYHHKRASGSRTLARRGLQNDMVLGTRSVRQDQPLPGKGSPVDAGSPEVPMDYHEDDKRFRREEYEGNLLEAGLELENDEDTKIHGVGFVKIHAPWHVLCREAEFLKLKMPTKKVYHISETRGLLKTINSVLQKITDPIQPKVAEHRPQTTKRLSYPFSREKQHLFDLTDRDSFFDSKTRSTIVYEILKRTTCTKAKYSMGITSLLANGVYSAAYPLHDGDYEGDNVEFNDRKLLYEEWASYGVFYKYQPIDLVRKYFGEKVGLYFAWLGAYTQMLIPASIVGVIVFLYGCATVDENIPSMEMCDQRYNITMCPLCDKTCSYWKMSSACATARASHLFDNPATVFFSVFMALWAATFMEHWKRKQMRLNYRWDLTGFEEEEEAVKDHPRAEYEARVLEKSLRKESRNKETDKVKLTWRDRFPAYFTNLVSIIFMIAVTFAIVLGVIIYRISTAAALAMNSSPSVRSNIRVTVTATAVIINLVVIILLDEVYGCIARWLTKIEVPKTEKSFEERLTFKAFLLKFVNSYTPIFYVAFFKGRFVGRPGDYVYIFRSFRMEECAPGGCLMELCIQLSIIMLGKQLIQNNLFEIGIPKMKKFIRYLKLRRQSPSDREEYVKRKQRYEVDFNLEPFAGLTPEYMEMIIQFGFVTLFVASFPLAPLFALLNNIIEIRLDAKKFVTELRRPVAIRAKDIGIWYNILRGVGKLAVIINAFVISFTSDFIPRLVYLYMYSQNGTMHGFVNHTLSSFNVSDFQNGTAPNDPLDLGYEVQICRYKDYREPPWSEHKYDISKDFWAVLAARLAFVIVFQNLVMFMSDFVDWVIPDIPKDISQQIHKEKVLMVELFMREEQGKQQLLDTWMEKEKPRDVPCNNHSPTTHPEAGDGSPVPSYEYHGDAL
Take `CC(=O)c1c(C)[nH]c(C(=O)COC(=O)c2cccc(S(=O)(=O)N(C)c3ccccc3)c2)c1C`: the inhibition is 33.5% (active).
As for `O=C(CNCCC1=CCCCC1)Nc1ccccc1N1CCCCCC1`, the inhibition is 19.5% (active).
The entry for `N#Cc1nc(N)nc(N(c2ccccc2)c2ccccc2)n1` is “inactive”; for `CCCCNC(=O)CSc1nc2n[nH]c(C)c2c(=N)n1-c1cccc(Cl)c1C` it is “inactive”.
The figure for `Cc1nc(C)c(-c2csc(NCCc3ccccc3)n2)s1` is 36% (active); for `COc1ccc(CCC(=O)c2ccc(OC)cc2)cc1` it is “inactive”.
The entry for `O=c1cc(C(F)(F)F)[nH]c(=O)n1C1CCCCC1` is “inactive”.
As to `Cc1nc2c(C(=O)NCc3ccc4c(c3)OCO4)c[nH]n2c(=O)c1Cc1ccccc1F`, the inhibition is 18% (active).
Regarding `Cc1nc2ccccc2cc1OCc1ccc(F)cc1`, the inhibition was 22.5% (active).
The figure for `CCOC(=O)C1CCN(c2ncnc3c2oc2ccc(Br)cc23)CC1` is 28% (active); for `COc1ccc(NC(=O)C2=CC(c3ccc(OC)c(OC)c3)=NS(=O)(=O)N2C)cc1` it is 27% (active).
The entry for `COc1ccc(-n2c(C)cc(C(=O)CSc3nnc(-c4cccs4)o3)c2C)cc1` is “inactive”.
The figure for `COc1ccc(C(=O)NC2CCCc3c2cnn3-c2cccc(C)c2C)c(OC)n1` (configuration not stated) is 65.5% (active); for `O=C(Nc1cccc(S(=O)(=O)Nc2ccc(Cl)cc2)c1)c1ccc2c(c1)OCCO2` it is 19% (active); for `COc1ccc(CN(C)C(=O)CC(c2ccccc2)c2ccccc2)cc1` it is “inactive”.
`O=C(COC(=O)CCc1c[nH]c(=O)[nH]1)Nc1ccccc1Cl`: the inhibition entry was “inactive”.
The figure for `COc1cc(CC(=O)Nc2nc(-c3ccc(F)c(F)c3)cs2)cc(OC)c1OC` is 25.5% (active).
With `Cc1ccc(NC(=O)C(C)c2cccc(C(=O)c3ccccc3)c2)cc1` (configuration not stated), the inhibition is 30.5% (active).
Then `C=C(C)Cn1c(C)cc(C)c(S(=O)(=O)c2ccccc2C)c1=O`, with “inactive”.
Then `Cc1ccc2c(c1)N(S(=O)(=O)c1cc(-c3cc(C)no3)ccc1C)CCO2`, with 42.5% (active).
The entry for `Cc1cccc(N=Nc2c(O)[nH]c3ccc(F)cc23)c1` is “inactive”; for `COc1ccc(-c2nc(CCNC(=O)c3ccc(Br)o3)cs2)cc1` it is “inactive”.
In the case of `Cc1cc(C=O)c(C)n1-c1ccc(NC2CCCCC2)c([N+](=O)[O-])c1`, the inhibition was 23.5% (active).
The entry for `CSc1cccc(NC(=S)N(C(C)C)C(C)c2ccccn2)c1` (configuration not stated) is “inactive”; for `Cc1ccc(C)c(N2CCN(C(=O)CCCCn3c(=O)[nH]c4ccccc4c3=O)CC2)c1` it is “inactive”; for `Cc1ccc(C)c(N2CCN(S(=O)(=O)c3ccc4c(c3)oc(=O)n4C)CC2)c1` it is “inactive”.
Then `CSc1nnc2c(n1)OC(c1ccsc1)N(C(C)=O)c1ccccc1-2` (configuration not stated), with “inactive”; and `O=C(Nc1ccccc1)c1ccccc1NC(=O)C(F)(F)F`, with 26.5% (active).
Then `O=C(CN1CCN(C(=S)NC2CCCC2)CC1)Nc1ccc(Oc2ccccc2)cc1`, with “inactive”; and `CCN(CC)S(=O)(=O)c1ccc(N(C)Cc2ccc(C(F)(F)F)cc2)nc1`, with 22% (active).
As for `C=CCSc1nsc(NC(=O)Nc2cccc(C(C)=O)c2)n1`, the inhibition is 53% (active).
The entry for `Cc1ccc(C(=O)O)cc1-c1ccc(/C=C2\SC(=O)N(CC(=O)Nc3ccc4c(c3)OCO4)C2=O)o1` is “inactive”.
Then `O=C(N/N=C/c1cc(Cl)cc([N+](=O)[O-])c1O)C(O)(c1ccccc1)c1ccccc1`, with “inactive”.
Then `Cc1ccc(F)cc1NC(=O)Cc1nn(C)c(=O)c2ccccc12`, with 34.5% (active).
Regarding `CCOC(=O)N1CCN(C(=O)c2ccc3c(c2)N(Cc2ccc(C)cc2)CCS3)CC1`, the inhibition entry is “inactive”.
Then `c1ccc(-c2nnc(SCc3nc4ccccc4[nH]3)o2)cc1`, with “inactive”.
With `COC(=O)c1ccc(NC(=O)c2ccccc2NS(=O)(=O)c2ccccc2)cc1`, the inhibition was 29.5% (active).
Then `COc1ccc(OCC(=O)NCCc2ccc(S(N)(=O)=O)cc2)cc1`, with “inactive”.
Then `COc1ccc2[nH]cc(/C=C(/C#N)S(=O)(=O)c3ccccc3)c2c1`, with 28% (active); and `CC1CCN(C(=O)c2ccc(CSc3ccc(Cl)cc3)cc2)CC1`, with 50.5% (active).
Then `Cn1c(=O)n(C)c2cc(S(=O)(=O)N3CCCc4ccccc43)ccc21`, with “inactive”.
Regarding `CSc1nsc(NC(=O)Nc2ccccc2)n1`, the inhibition is 45% (active).
Turning to `Cc1ccc(-c2noc(CSc3nnnn3-c3ccccc3)n2)cc1`, the inhibition entry is “inactive”.
Then `CN(Cc1cccnc1)C(=O)c1cc(COc2ccc3ncccc3c2)on1`, with “inactive”; and `Cc1nc(SCC(=O)N2CCc3ccccc3C2)c2c(C)c(C)sc2n1`, with “inactive”; and `S=C(NCC1CCCO1)N1CCN(c2ccc(Cl)c(Cl)c2)CC1` (configuration not stated), with 21% (active).
Then `CCCC(=O)Nc1ccccc1N1CCN(C(=O)c2ccccc2)CC1`, with “inactive”.
`Cn1c(CN2CCOCC2)nc2cc(NC(=O)c3ccc(Cl)cc3)ccc21`: the inhibition is 20% (active).
On to `CC(C)CNC(=S)NNC(=O)c1nn(C)cc1Cl`, for which the inhibition result is “inactive”.
The entry for `Cc1nc(CNS(=O)(=O)c2ccc(Oc3ccccc3)cc2)cs1` is “inactive”; for `CN1c2ccc(C=O)c3c(C=O)ccc(c23)N(C)C1(C)C` it is “inactive”; for `CCOC(=O)C1=C(CN2CCc3ccccc32)NC(=O)NC1c1cccc([N+](=O)[O-])c1` (configuration not stated) it is “inactive”.
The figure for `CN(c1cccc(NC(=O)c2ccc(CN3CCc4ccccc4C3)cc2)c1)S(C)(=O)=O` is 20.5% (active); for `Cc1ccc(-n2ncc3c(N4CCN(c5ccc(F)cc5)CC4)ncnc32)c(C)c1` it is 28.5% (active); for `O=C(COc1ccccc1)NCc1ccc2c(c1)OCO2` it is “inactive”.
The entry for `Cc1ccc(N)cc1-n1c(C)ccc1C` is “inactive”.
For `Cc1ccc(-c2csc(-c3c[nH]c4ccccc34)n2)cc1`, the inhibition entry is “inactive”.
The entry for `S=C(NCc1cccs1)Nc1ccc(Cl)cc1` is “inactive”; for `CCCc1cc(=S)n2c([nH]c3ccccc32)c1C#N` it is 35.5% (active); for `Cc1cc(C)cc(NS(=O)(=O)c2ccc(Oc3ncc(C(F)(F)F)cc3Cl)cc2)c1` it is “inactive”.
Then `Cc1[nH]n(-c2cccc(Cl)c2)c(=O)c1-c1ccc(Cl)cc1`, with 24% (active); and `O=C1c2ccccc2C(Nc2ccc3c(c2)OCCO3)N1Cc1ccco1` (configuration not stated), with “inactive”; and `CN(C)c1cc[n+](Cc2ccccc2)cc1`, with “inactive”.
The figure for `COc1cccc(CNS(=O)(=O)c2ccc3c(c2)CC(C)N3C(=O)C2CCC2)c1` (configuration not stated) is 19.5% (active).
As for `CCc1cc2c(N3CCN(c4nnc(CC)s4)CC3)ncnc2s1`, the inhibition was 40% (active).
Then `Cc1ccc2c(c1)N(CC(=O)N1CCCc3ccccc31)C(=O)C(C)O2` (configuration not stated), with “inactive”.
The figure for `O=C(CSCc1ccc(Cl)cc1)N1CCN(Cc2ccc3c(c2)OCO3)CC1` is 20% (active); for `CCCCCc1ccc(-c2ccc(C(=O)O)cc2)nc1` it is “inactive”.
The figure for `N#CC1=C(SCc2ccccc2)NC(=O)C(C#N)C12CCCC2` (configuration not stated) is 17.5% (active); for `Fc1ccc2[nH]c3c(N4CCSCC4)ncnc3c2c1` it is 41.5% (active).
With `O=C(NC(=S)Nc1ccccc1C(=O)O)c1ccc(-c2ccc(Br)cc2)o1`, the inhibition result was “inactive”.
For `CCC(=O)Nc1ccc2nc(C)n(Cc3ccccc3Cl)c(=O)c2c1`, the inhibition entry was “inactive”.
Then `CC(C)(C)C(=O)/C(C#N)=C/c1ccc(O)cc1`, with 23% (active); and `CCOC(=O)C(Sc1ncc(C#N)c(N)n1)C(C)C` (configuration not stated), with “inactive”.
As to `O=C1NC(=O)C2C1C(c1ccc([N+](=O)[O-])cc1)=NN2Cc1ccccc1` (configuration not stated), the inhibition result is “inactive”.
For the compound `CCn1nccc1C(=O)Nc1ccc(S(=O)(=O)NC23CC4CC(CC(C4)C2)C3)cc1`, the inhibition result is “inactive”.
The figure for `O=C(NCCc1ccc2c(c1)OCCO2)c1cc2ccccc2o1` is 21% (active); for `CCOC(=O)c1cccc(NC(=O)CCn2nnc3ccccc32)c1` it is “inactive”; for `O=C(O)c1ccc(NC(=O)C2CCCCC2)cc1` it is “inactive”.
The entry for `Cc1ccc(-n2[nH]c(C)c(/C=N/N3C(=O)c4cccc5cccc(c45)C3=O)c2=O)cc1` is “inactive”.
The figure for `S=C(NCc1ccc(Cl)cc1)NC12CC3CC(CC(C3)C1)C2` is 46% (active); for `Cn1c(CCN2CCCCCC2)nc2cc(NC(=O)Nc3ccccc3)ccc21` it is “inactive”.
As for `Cc1cccc(-n2c(SCC(N)=O)nc3c(c2=O)C2(CCCCC2)Cc2ccccc2-3)c1`, the inhibition is 22% (active).
The entry for `COc1ccc(Cl)cc1NC(=O)CCS(=O)(=O)c1cc2c(cc1C)NC(=O)CO2` is “inactive”; for `CC(=O)c1cc(CN2CCC(C(=O)Nc3cccc(-c4cscn4)c3)CC2)cs1` it is 21.5% (active); for `COc1ccc(S(=O)(=O)NCCCCOc2ccc(Cl)cc2)cc1` it is 23.5% (active).
Then `COc1ccc(CNc2nnnn2C)cc1`, with “inactive”.
Then `Cc1ccc(N2C(=O)S/C(=C/c3cn(C)c4ccccc34)C2=O)cc1`, with “inactive”; and `Cc1ccc(NC(=O)CN(C)CC(=O)Nc2cccc(F)c2)cc1[N+](=O)[O-]`, with 24.5% (active).
Turning to `Fc1ccc(CSc2nnc(-c3cc4c(s3)-c3ccccc3CC4)o2)cc1`, the inhibition result was “inactive”.
Then `CCCOc1ccc(Cc2c(Cl)nc(SC)nc2NC)cc1`, with 44.5% (active); and `COC(=O)c1ccc(COC(=O)c2c(C)nn(Cc3ccccc3Cl)c2Cl)o1`, with 16% (active).
The entry for `CCCCn1ccnc1C(=O)c1cccc(S(=O)(=O)N2c3ccccc3CC2C)c1` (configuration not stated) is “inactive”; for `CC(NC(=O)c1ccco1)C(=O)Nc1nc(-c2ccccn2)cs1` (configuration not stated) it is “inactive”; for `Cc1noc(C)c1COC(=O)c1cc2ccccc2cc1O` it is “inactive”.
In the case of `Cc1ccccc1-n1nnnc1SCCCC(=O)c1ccc(F)cc1`, the inhibition result was “inactive”.
Then `C=CCn1c(SCC(=O)Nc2nc3ccccc3s2)nnc1-c1ccccc1O`, with 30.5% (active).
The entry for `O=S1(=O)CCN(Cc2ccccc2Cl)CC1` is “inactive”; for `O=C(Nc1nc(-c2ccc3c(c2)OCO3)cs1)c1ccncc1` it is “inactive”.
On to `N#Cc1nc(COc2ccc(-c3ccccc3)cc2)oc1NCc1cccnc1`, for which the inhibition result is “inactive”.
The entry for `CC1=NN(c2cccc(Cl)c2)C(=O)C12CC(C)=C(C)CS2` (configuration not stated) is “inactive”; for `CCOC(=O)N1CC=C2C(C#N)=C(N)C(C#N)(C#N)[C@H](c3cccs3)[C@H]2C1` it is “inactive”.
